This is part of a sample that, as a whole, favours compounds with a hit. Of some 83,000 tested, about 20% had one in any assay.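 A percent growth of 40 corresponds to 60% growth inhibition; 0 means no net growth; -100 means all cells died. Active threshold: below 10.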 Activity calls are given as the source filed them.

In the test the test system is HL-60(TB) leukemia. The test is described as follows: NCI-60 one-dose screen, 48 h (100 = growth as untreated, 0 = no growth, -100 = all killed). The following applies: 10 µM unless noted.
Take `COc1ccc(Nc2c3c4c(cccc4[nH]c2=O)C(=O)c2ccccc2-3)cc1`: the growth is -60.4% (active).
The result for `CCCCCCCCCCCCCC1=NCC[N+]1(CCO)Cc1ccccc1` (stereo not given) reads -63.8% (active).
The same measure for `COC(=O)Nc1nc2ccc(C(=O)c3ccc(F)cc3)cc2[nH]1`: -70.4% (active); for `COc1cc(Cl)cc(-c2nn(-c3cccc(NC(=O)c4cc(C(F)(F)F)cc(C(F)(F)F)c4)c3)cc2-c2ccncc2)c1`: 84.3% (inactive); for `CCCCCC1CCCCN1C(=O)OCC` (stereo not given): 77.5% (inactive).
The same measure for `S=c1[nH]c2cc(Cl)ccc2s1`: 97.4% (inactive); for `c1ccc(-c2nnc(Nc3ccc4c(c3)OCCO4)o2)c(NCc2ccncc2)c1`: 6.43% (active); for `c1ccc([C@H]2CN3CCSC3=N2)cc1`: 99.1% (inactive).
With `O=C(/C=C/CN1CCOCC1)Nc1cc2c(Nc3cccc(Cl)c3F)ncnc2cc1OCCOC(F)F`, the growth is 89.5% (inactive).
The same measure for `C[C@H]1OC(=O)/C=C/[C@@H](O)[C@@H](O)CCCCCCCC[C@@H]1O`: 99.6% (inactive); for `COc1ccc(-c2nc3c(ncc4ccc(=O)[nH]c43)s2)cc1`: 80.1% (inactive); for `CC(=O)c1c(Nc2cccc(F)c2)[nH]c2c(Cl)cc(Cl)c(Cl)c2c1=O`: -36.5% (active).
Consider `N#Cc1ccc(-c2ccc(COc3ccc(CC4SC(=O)NC4=O)cc3)cc2)cc1` (stereo not given), for which the growth was 70.5% (inactive).
The result for `O=C1CCCCC1(c1ccccc1)c1ccccc1` reads 106% (inactive).
The result for `CC(C)NS(=O)(=O)c1cccc(-c2ccc3c4c(n(CCCN(C)C)c(=O)c3c2)-c2ccccc2C4=O)c1` reads 65.3% (inactive); that for `Cc1ccc(-c2nc(SCc3nc4cc(Cl)c(Cl)cc4[nH]3)[nH]c(=O)c2C#N)cc1`, 96.9% (inactive); that for `COC1=CC(c2ccc[nH]2)=N/C1=C\c1[nH]c(C)c(CC(=O)OCc2ccccc2)c1C`, -29.2% (active).
The same measure for `COc1ccc2c(c1)Nc1ccccc1S2`: 102% (inactive); for `Cc1ccc(-c2c(Br)c(OC(=O)CO[C@@H]3C[C@H](C)CC[C@H]3C(C)C)c(-c3ccc(C)cc3C)c(Br)c2OC(=O)CO[C@H]2C[C@@H](C)CC[C@@H]2C(C)C)c(C)c1`: 101% (inactive).
As for `CC(O)CNC(Cc1ccccc1)c1ccc2c(c1)OCO2` (stereo not given), the growth was 96.3% (inactive).
Regarding `N#C/C(=C\c1ccc(Cl)cc1Cl)C(=O)Nc1ncc(Cc2ccc(Cl)c(Cl)c2)s1`, the growth was 98.8% (inactive).
The same measure for `CCOc1ccccc1/C=N/Nc1nc2ccccc2o1`: 98.6% (inactive); for `CN(C)c1ccc(/C=C(\C#N)c2nc3ccccc3c(=O)[nH]2)cc1`: 108% (inactive).
With `Clc1ccc(Cc2nc3ccccc3s2)cc1`, the growth is 98.6% (inactive).
As for `CC[C@]1(O)C[C@@H]2CN(CCc3c([nH]c4ccccc34)[C@@](C(=O)OC)(c3cc4c(cc3OC)N(C)[C@H]3[C@@](O)(C(=O)OC)[C@H](OC(C)=O)[C@]5(CC)C=CCN6CC[C@]43[C@@H]65)C2)C1`, the growth was -7.59% (active).
The same measure for `Nc1nc(Nc2ccc([N+](=O)[O-])cc2O)nc(C(Cl)(Cl)Cl)n1`: 6.38% (active); for `N#Cc1c(-c2cccc(Cl)c2)cc(-c2cccc(F)c2)[nH]c1=O`: -58.3% (active); for `COCCOc1cc2ncnc(N3CCN(c4cc(S(C)(=O)=O)c(C)cc4Cl)CC3)c2cc1OCCOC`: 97.4% (inactive).
For `CCOc1ccc(/C=C(\C#N)c2cc3ccccc3[nH]2)cc1`, the growth was 43.7% (inactive).
For the molecule `CCCCCCCCCCCC1N=C(N)N=C(N)N1c1cccc(Br)c1` (stereo not given), the growth was -53% (active).
The same measure for `O=C(NNC(=O)N1c2ccccc2C=Cc2ccccc21)c1ccccc1`: 98.8% (inactive); for `CC(C)(C)OC(=O)NCCc1ccc(N=C=S)cc1`: 19.8% (inactive).
With `COCCn1cc(-c2csc(-c3c[nH]c4ccc(F)cc34)n2)c2cccnc21`, the growth is 13.9% (inactive).
The result for `COc1cccc(N2CCN(c3ncnc4cc[nH]c34)CC2)c1` reads 71.3% (inactive); that for `COC(=O)c1cc(-c2cc(OC)c(OC)c(OC)c2)[nH]c1N/N=C/c1c(Cl)cccc1Cl`, 134% (inactive).
The same measure for `O=[N+]([O-])c1ccc(Oc2ccccc2Cl)c([N+](=O)[O-])c1`: -1.82% (active); for `N#Cc1c(-c2ccccc2)[nH]c2ncc(-c3ccccc3)n2c1=O`: 97.1% (inactive); for `CC1(C)N=C(N)N=C(N)N1c1cccc(Br)c1`: 33.9% (inactive).
Take `COc1cc2ccnc(C=O)c2cc1OC`: the growth was -27.4% (active).
The result for `COc1ccc(C2CC(=O)Oc3c(OC)c4c(c(OC)c32)OCO4)cc1` (stereo not given) reads 95.6% (inactive).
